Laboratory results as given in the antibiotic and cytotoxicity screens of Wong et al. (2023).
The whole screen tested about 39,000 compounds, of which about 3,300 (8.5%) were called active. The full list was thinned out, with actives kept by preference.

system: HepG2; assay: cytotoxicity call (relative viability < 0.9); conditions: 10 µM

Structure (SMILES) | cytotoxicity call
C[C@H]1CN([C@@H](C)CO)C(=O)c2cccc(NC(=O)Nc3ccc(C(F)(F)F)cc3)c2O[C@H]1CN(C)Cc1ccc(C(=O)Nc2ccccc2N)cc1 | inactive
c1cn(-c2ccc(-n3ccnc3)nn2)cn1 | inactive
O=C1O[C@H](c2ccccc2)[C@H](c2ccccc2)N2[C@H]1[C@@H](C(=O)N1CCN(c3ncccn3)CC1)[C@]1(C(=O)Nc3ccc(C#CC4(O)CCCCCC4)cc31)[C@H]2c1ccc(OCCO)cc1 | inactive
C[C@@H]1CN([C@@H](C)CO)C(=O)c2cccc(NC(=O)Nc3ccc(C(F)(F)F)cc3)c2O[C@@H]1CN(C)C(=O)NC1CCCCC1 | inactive
CC(C)NC(=O)NCC[C@@H]1CC[C@@H](NC(=O)CN(C)C)[C@@H](CO)O1 | inactive
Cn1cnc(CCNC(=O)C[C@@H]2CC[C@H]3[C@@H](COC[C@H](O)CN3C(=O)Nc3ccc(Cl)cc3)O2)c1 | inactive
C[C@@H]1CCCCO[C@H](CN(C)S(=O)(=O)c2cccs2)[C@@H](C)CN([C@@H](C)CO)C(=O)c2cc(NC(=O)NC3CCCCC3)ccc2O1 | inactive
C[C@@H]1CN([C@H](C)CO)C(=O)c2cccc(NC(=O)C3CC3)c2O[C@@H]1CN(C)C(=O)Nc1ccc2c(c1)OCO2 | inactive
CN(C)CN1C(=O)c2ccccc2C1=O | inactive
CO[C@@H]1CN(C)C(=O)c2cc(NC(=O)Nc3cccc(F)c3)ccc2OC[C@@H](C)N(C(=O)Nc2c(C)noc2C)C[C@H]1C | inactive
C[C@@H]1CCCCO[C@@H](CN(C)S(=O)(=O)c2ccc(Cl)cc2)[C@@H](C)CN([C@H](C)CO)C(=O)c2cc(NC(=O)c3ccncc3)ccc2O1 | inactive
C[C@@H]1CCCCO[C@H](CN(C)C(=O)CCC(F)(F)F)[C@H](C)CN([C@H](C)CO)C(=O)c2cc(NS(=O)(=O)c3ccccc3)ccc2O1 | inactive
COc1ccc2c3c(n(c2c1)C)[C@@H](CO)N(C[C@]13CCN(CC1)Cc1ccncc1)C(=O)CN1CCOCC1 | inactive
COc1cc2c(cc1OC)CN(C(=O)[C@@H]1[C@H]3C(=O)O[C@H](c4ccccc4)[C@H](c4ccccc4)N3[C@H](c3ccc(O)cc3)[C@@]13C(=O)Nc1ccc(C#CC4(O)CCCCCC4)cc13)CC2 | inactive
C[C@@H]1CN([C@H](C)CO)C(=O)Cc2cc(NC(=O)CCC(F)(F)F)ccc2O[C@@H]1CN(C)S(=O)(=O)c1ccccc1 | inactive
COc1ccc(CN(C)C[C@H]2OCCCC[C@@H](C)Oc3ccc(NC(=O)Nc4cccc5ccccc45)cc3C(=O)N([C@@H](C)CO)C[C@H]2C)cc1 | active
COc1cccc(C(=O)Nc2ccc3c(c2)C(=O)N(C)[C@@H]2CC[C@H](CC(=O)NCC(F)(F)F)O[C@@H]2CO3)c1 | active
COc1ccc(NC(=O)Nc2ccc3c(c2)C(=O)N([C@H](C)CO)C[C@H](C)[C@H](CN(C)S(=O)(=O)c2ccc(Cl)cc2)OCCCC[C@@H](C)O3)cc1 | inactive
C[C@@H]1CN([C@H](C)CO)C(=O)c2cccc(NC(=O)Nc3ccc(C(F)(F)F)cc3)c2O[C@H]1CN(C)C(=O)Nc1cccc2ccccc12 | active
C[C@@H]1CN([C@H](C)CO)C(=O)c2cc(NS(=O)(=O)c3ccc(Cl)cc3)ccc2O[C@@H](C)CCCCO[C@H]1CN(C)S(=O)(=O)c1ccc(F)cc1 | active

Structure (SMILES) | cytotoxicity call
C=CCC[C@H](Cc1ccc(F)cc1)C(=O)O[C@H](CNC(=O)[C@@H](CC=C)CC(=O)N(CCO)Cc1ccccc1)c1ccccc1 | inactive
O=C1N[C@@H]2[C@@H](O)[C@@H](O)[C@H](O)[C@@H](CO)N2C1=O | inactive
C[C@@H]1CN([C@H](C)CO)C(=O)c2cc(NC(=O)Nc3ccc(F)cc3)ccc2O[C@H]1CN(C)Cc1ccc(Oc2ccccc2)cc1 | active
Cn1cc(CN2CCC3(CC2)CNC(=O)CO3)cn1 | inactive
C[C@H](CO)N1C[C@H](C)[C@@H](CN(C)Cc2ccc3c(c2)OCO3)Oc2c(NC(=O)C3CCOCC3)cccc2C1=O | inactive
C[C@@H]1CN([C@@H](C)CO)C(=O)Cc2cc(NC(=O)C3CC3)ccc2O[C@@H]1CN(C)C(=O)Nc1ccccc1 | inactive
Cc1ccc(S(=O)(=O)N(C)C[C@H]2Oc3c(NC(=O)c4ccncc4)cccc3C(=O)N([C@H](C)CO)C[C@@H]2C)cc1 | inactive
C[C@@H]1CN([C@@H](C)CO)C(=O)c2cc(NS(=O)(=O)c3ccc(Cl)cc3)ccc2O[C@@H](C)CCCCO[C@@H]1CN(C)C(=O)Nc1cccc2ccccc12 | inactive
C[C@@H]1CC=CC[C@H](c2ccc3c(c2)OCO3)NC(=O)[C@@H](Cc2ccccc2)N(C)C(=O)c2ccccc2O1 | active
Cc1noc(C)c1S(=O)(=O)Nc1ccc2c(c1)CC(=O)N([C@H](C)CO)C[C@H](C)[C@@H](CN(C)Cc1ccc(Oc3ccccc3)cc1)O2 | active
COc1ccc(S(=O)(=O)Nc2ccc3c(c2)CC(=O)N([C@@H](C)CO)C[C@H](C)[C@H](CN(C)Cc2ccc(Oc4ccccc4)cc2)O3)cc1 | inactive
C[C@@H]1CCCCO[C@H](CN(C)C(=O)Nc2cccc3ccccc23)[C@@H](C)CN([C@@H](C)CO)C(=O)c2cc(NC(=O)Cc3ccccc3)ccc2O1 | inactive
CNC[C@@H]1OCCCC[C@@H](C)Oc2ccc(NS(=O)(=O)c3c(C)noc3C)cc2C(=O)N([C@H](C)CO)C[C@@H]1C | inactive
CO[C@H]1CN(C)C(=O)c2ccc(NC(=O)CC(F)(F)F)cc2OC[C@H](C)N(S(=O)(=O)c2cn(C)cn2)C[C@H]1C | inactive
C[C@H]1CCCCO[C@H](CN(C)Cc2ccc(C(=O)O)cc2)[C@@H](C)CN([C@@H](C)CO)C(=O)c2cc(NS(=O)(=O)c3ccc(F)cc3)ccc2O1 | inactive
C[C@@H]1CCCCO[C@H](CN(C)S(=O)(=O)c2ccc(Cl)cc2)[C@H](C)CN([C@H](C)CO)C(=O)c2cc(NS(=O)(=O)c3cccs3)ccc2O1 | inactive
COCC(=O)Nc1ccc2c(c1)OC[C@@H](C)N(C(=O)Cc1cccnc1)C[C@H](C)[C@@H](OC)CN(C)C2=O | inactive
C[C@@H]1CN([C@H](C)CO)C(=O)Cc2cc(NC(=O)CCC(F)(F)F)ccc2O[C@H]1CN(C)C(=O)Nc1ccc(C(F)(F)F)cc1 | inactive
C[C@H](CO)N1C[C@H](C)[C@@H](CN(C)C(=O)Nc2ccc(F)cc2)OCCCC[C@H](C)Oc2ccc(NC(=O)C3CCCCC3)cc2C1=O | inactive
C[C@@H]1CN([C@H](C)CO)C(=O)Cc2cc(NC(=O)Cc3cn(C)c4ccccc34)ccc2O[C@@H]1CN(C)C(=O)Nc1ccc(C(F)(F)F)cc1 | inactive

Structure (SMILES) | cytotoxicity call
COc1ccc(S(=O)(=O)Nc2ccc3c(c2)C(=O)N([C@H](C)CO)C[C@H](C)[C@H](CN(C)S(=O)(=O)c2cn(C)cn2)O3)cc1 | inactive
Cc1ccc(S(=O)(=O)N(C)C[C@@H]2Oc3ccc(NC(=O)Nc4ccc(C(F)(F)F)cc4)cc3C(=O)N([C@@H](C)CO)C[C@@H]2C)cc1 | inactive
Cc1[nH]c(=O)[nH]c(=O)c1S(=O)(=O)N1CCN(c2ccccc2)CC1 | inactive
C[C@@H]1CN([C@@H](C)CO)C(=O)c2cc(NC(=O)Cc3ccccc3)ccc2O[C@H]1CN(C)Cc1ccc(-c2ccccc2)cc1 | active
CCc1nc2ccc(C(=O)NCc3ccccc3OC)cn2c1N(CC)Cc1cccc(Br)c1 | inactive
Cc1ccc(S(=O)(=O)N(C)C[C@@H]2OCCCC[C@H](C)Oc3ccc(NS(=O)(=O)c4ccc(F)cc4)cc3C(=O)N([C@H](C)CO)C[C@@H]2C)cc1 | active
O=C(C[C@H]1CC[C@@H]2[C@H](COC[C@H](O)CN2Cc2cccc(C(F)(F)F)c2)O1)NCCc1ccncc1 | inactive
C[C@@H]1CCCCO[C@@H](CN(C)S(C)(=O)=O)[C@@H](C)CN([C@@H](C)CO)C(=O)c2cc(N(C)C)ccc2O1 | inactive
C[C@@H]1CN([C@H](C)CO)C(=O)c2cc(NC(=O)Nc3ccc(F)cc3)ccc2O[C@@H]1CN(C)S(C)(=O)=O | inactive
C[C@H]1CN([C@@H](C)CO)S(=O)(=O)c2ccc(C#Cc3ccncc3)cc2O[C@@H]1CN(C)S(=O)(=O)c1ccccc1 | active
C[C@@H]1CN([C@@H](C)CO)C(=O)c2c(c3ccccc3n2C)-c2ccccc2CO[C@H]1CN(C)Cc1cccc(F)c1 | inactive
Cc1noc(C)c1NC(=O)Nc1ccc2c(c1)CC(=O)N([C@@H](C)CO)C[C@H](C)[C@@H](CN(C)Cc1ccc(C(=O)Nc3ccccc3N)cc1)O2 | inactive
COc1ccc2cc1/C=C\NC(=O)[C@H](Cc1ccccc1)NC(=O)[C@@H]1[C@H](CCN1C(=O)[C@@H](NC(=O)[C@@H](C)N(C)C)C(C)C)O2 | inactive
C[C@@H]1CN([C@H](C)CO)C(=O)CCCn2nncc2CO[C@@H]1CN(C)C(=O)Nc1cccc2ccccc12 | inactive
C[C@@H]1CN([C@H](C)CO)S(=O)(=O)c2ccc(C#C[C@@H](C)O)cc2O[C@H]1CN(C)C(=O)C1CCCCC1 | inactive
C[C@H]1CN([C@@H](C)CO)C(=O)CCCn2cc(nn2)CO[C@@H]1CN(C)C(=O)Nc1ccnc(N2CCOCC2)c1 | inactive
Clc1ccc2c(c1)C(N1CCNCC1)=Nc1ccccc1O2 | active
C[C@@H]1CCCCO[C@@H](CN(C)C(=O)Nc2ccccc2)[C@@H](C)CN([C@@H](C)CO)C(=O)c2cc(NC(=O)c3ccccc3)ccc2O1 | inactive
CC(C)N1C(=O)C[C@@](C(=O)NCCN2CCOCC2)(c2ccc([N+](=O)[O-])cc2)[C@H]1c1ccc(CO)cc1 | inactive
